Assay results: PubChem BioAssay AID1159580 (chemical genetic matrix, 2015)
Several values for one entry are separate records, joined by “and”; a condition that tells them apart may be missing. Equal entries are not always repeated. Hit rate of the full screen: of about 5,500 compounds, about 2,000 (36%) were called active. Another 18% or so got no clear call; they are omitted. Cut-off read from the data, not from the text of the source: active = normalized growth mostly below about 0.91 (no sharp cut-off); inconclusive = no clear call, values can overlap the other calls; inactive = mostly above about 0.92. This is one part of the list.

Test: chemical genetic growth profiling, strain panel (AID 1159580);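 note: tested at 20 µM; growth read once vehicle control cultures reached saturation at 30 °C; 1 = growth at the plate median or of vehicle wells; lower values mean less growth of the strain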
Settings: S. cerevisiae deletion strains, growth OD

Measured: normalized growth

CCC(=O)O[C@]1(C(=O)CCl)[C@@H](C)CC2C3CCC4=CC(=O)C=C[C@]4(C)[C@@]3(F)[C@@H](O)C[C@@]21C (stereo not given in full)
inactive: locus YAL013W, strain DEP1, active compounds read low 0.976 | locus YAL021C, strain ccr4, active compounds read low 1.02 | locus YAL026C, strain drs2, active compounds read low 1.02 | locus YAL030W, strain snc1, active compounds read low 1.02 | locus YBL061C, strain skt5, active compounds read low 1.03 | locus YBR009C, strain hhf1, active compounds read low 1.01 | locus YBR021W, strain FUR4, active compounds read low 0.968 | locus YBR023C, strain chs3, active compounds read low 1.02 | locus YBR171W, strain sec66, active compounds read low 1.03 | locus YBR229C, strain ROT2, active compounds read low 0.986 | locus YBR231C, strain swc5, active compounds read low 1.02 | locus YBR279W, strain paf1, active compounds read low 1 | locus YCL011C, strain gbp2, active compounds read low 1.02 | locus YCL016C, strain dcc1, active compounds read low 1.02 | locus YCL029C, strain bik1, active compounds read low 0.96 | locus YCL061C, strain MRC1, active compounds read low 1.03 | locus YCL069W, strain vba3, active compounds read low 1.02 | locus YCR088W, strain abp1, active compounds read low 1.02 | locus YDL005C, strain med2, active compounds read low 1.03 | locus YDL035C, strain GPR1, active compounds read low 0.958 | locus YDL040C, strain nat1, active compounds read low 1.03 | locus YDL074C, strain BRE1, active compounds read low 0.975 | locus YDL101C, strain DUN1, active compounds read low 0.989 | locus YDL134C, strain PPH21, active compounds read low 0.981 | locus YDL185W, strain tfp1, active compounds read low 0.949 | locus YDL192W, strain arf1, active compounds read low 0.982 | locus YDR001C, strain nth1, active compounds read low 1.02 | locus YDR069C, strain doa4, active compounds read low 1.03 | locus YDR101C, strain arx1, active compounds read low 1.01 | locus YDR137W, strain rgp1, active compounds read low 0.99 | locus YDR150W, strain NUM1, active compounds read low 0.975 | locus YDR159W, strain sac3, active compounds read low 1.02 | locus YDR162C, strain NBP2, active compounds read low 0.953 | locus YDR195W, strain ref2 1.02 | locus YDR297W, strain sur2, active compounds read low 1.01 | locus YDR318W, strain mcm21, active compounds read low 0.988 | locus YDR334W, strain swr1, active compounds read low 1.01 | locus YDR335W, strain msn5, active compounds read low 1.02 | locus YDR388W, active compounds read low 0.987 | locus YDR392W, strain spt3, active compounds read low 1.03 | locus YDR502C, strain sam2, active compounds read low 0.963 | locus YEL003W, strain gim4, active compounds read low 1.01 | locus YEL037C, strain rad23, active compounds read low 1.02 | locus YEL061C, strain CIN8 (second series), active compounds read low 1.02 | locus YEL061C, strain CIN8, active compounds read low 0.985 | locus YER015W, strain faa2, active compounds read low 1.01 | locus YER016W, strain bim1, active compounds read low 1.01 | locus YER110C, active compounds read low 0.971 | locus YER111C, strain swi4, active compounds read low 1.02 | locus YER155C, strain BEM2 (second series), active compounds read low 1.07 | locus YER155C, strain BEM2, active compounds read low 0.987 | locus YER167W, strain BCK2, active compounds read low 0.986 | locus YFR010W, strain ubp6, active compounds read low 1.02 | locus YGL078C, strain dbp3, active compounds read low 0.978 | locus YGL086W, strain mad1, active compounds read low 0.973 | locus YGL167C, strain pmr1, active compounds read low 1.03 | locus YGL173C, strain kem1, active compounds read low 1.05 | locus YGL227W, strain vid30, active compounds read low 1.04 | locus YGL240W, strain doc1, active compounds read low 1.02 | locus YGL248W, strain PDE1, active compounds read low 1.02 | locus YGL253W, strain hxk2, active compounds read low 1 | locus YGR078C, strain PAC10, active compounds read low 0.999 | locus YGR135W, strain pre9, active compounds read low 0.974 | locus YGR229C, strain SMI1, active compounds read low 0.971 | locus YGR252W, strain gcn5, active compounds read low 1.04 | locus YHR013C, strain ard1, active compounds read low 1.03 | locus YHR027C, strain rpn1, active compounds read low 1.01 | locus YHR030C, strain SLT2, active compounds read low 0.974 and 0.963 | locus YHR079C, strain IRE1 (second series), active compounds read low 0.98 | locus YHR079C, strain IRE1, active compounds read low 0.957 | locus YHR094C, strain hxt1, active compounds read low 0.972 | locus YHR129C, strain ARP1, active compounds read low 0.993 | locus YHR142W, strain chs7, active compounds read low 1.01 | locus YHR200W, strain rpn10, active compounds read low 0.977 | locus YIL066C, strain RNR3, active compounds read low 0.985 | locus YIL073C, strain SPO22, active compounds read low 0.876 | locus YIL125W, strain kgd1, active compounds read low 0.985 | locus YIR030C, strain dcg1, active compounds read low 0.985 | locus YJL092W, strain hpr5, active compounds read low 1.02 | locus YJL095W, strain BCK1 (second series), active compounds read low 1.03 | locus YJL095W, strain BCK1, active compounds read low 1.05 and 0.971 | locus YJL115W, strain asf1, active compounds read low 1.04 | locus YJL129C, strain trk1, active compounds read low 1.01 | locus YJL134W, strain LCB3, active compounds read low 0.981 | locus YJL154C, strain vps35, active compounds read low 1.01 | locus YJL164C, strain tpk1, active compounds read low 1.03 | locus YJL166W, strain qcr8, active compounds read low 1.03 | locus YJL168C, strain set2, active compounds read low 1 | locus YJL187C, strain SWE1 (second series), active compounds read low 1 | locus YJL187C, strain SWE1, active compounds read low 1.02
